# Data published in PubChem BioAssay AID588342 (National Center for Advancing Translational Sciences (NCATS), 2011).
# The campaign covered roughly 360,000 compounds. About 25,000 (6.9%) were called active. A call without a number means that no potency is given here. Another 9% or so got no clear call; they are omitted. The sample holds actives, similar compounds and a random draw of the others, so the mix is not that of the screen. Calls come from the whole dose curve; as a rule, active = well fitted inhibition curve with a large enough effect; inconclusive = small, poorly fitted or top-dose-only effect; inactive = flat fitted curve, though single readings scatter.
# Molecular target: Luciferin 4-monooxygenase (Photinus pyralis) (UniProt P08659)
# Sequence (P08659 whole entry, looked up): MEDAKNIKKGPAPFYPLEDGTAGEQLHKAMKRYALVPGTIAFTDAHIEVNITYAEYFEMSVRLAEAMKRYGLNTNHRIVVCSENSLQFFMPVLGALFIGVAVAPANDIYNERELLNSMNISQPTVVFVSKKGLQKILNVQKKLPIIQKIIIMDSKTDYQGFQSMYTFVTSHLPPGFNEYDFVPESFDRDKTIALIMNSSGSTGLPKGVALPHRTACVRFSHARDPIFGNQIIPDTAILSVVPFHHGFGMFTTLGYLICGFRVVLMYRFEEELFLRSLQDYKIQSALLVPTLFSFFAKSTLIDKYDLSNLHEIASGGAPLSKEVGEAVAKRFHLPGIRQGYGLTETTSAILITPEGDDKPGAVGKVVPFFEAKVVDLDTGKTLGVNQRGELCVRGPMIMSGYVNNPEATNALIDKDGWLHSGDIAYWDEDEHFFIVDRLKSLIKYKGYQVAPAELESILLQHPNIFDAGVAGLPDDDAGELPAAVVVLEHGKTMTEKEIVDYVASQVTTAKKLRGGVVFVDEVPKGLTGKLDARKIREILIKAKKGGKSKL
# Assay: qHTS profiling assay for firefly luciferase inhibitor/activator using purifed enzyme and Km concentrations of substrates (counterscreen for miR-21 project); note: nearly all actives have a fitted effect of over 55% in size
# Conditions: purified FLuc, luminescence inhibition; series mostly up to 57.5 µM
# How it was run: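 Purified P. pyralis luciferase (10nM final) with 10uM D-luciferin and 10uM ATP (Km levels) in 50mM Tris acetate pH 7.5, 10mM Mg acetate, 0.01% Tween-20, 0.05% BSA; qHTS 6-point titration, ~60 µM downward; luminescence read.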
# Potency is the fitted concentration of half-maximal effect.
row,Compound,Potency
1,Cc1nc2ccc(C(=O)N3CCN(c4ccccc4)CC3)cc2s1,inactive
2,CN(C)c1cc[n+](Cc2ccccc2)cc1,inactive
3,O=C(c1ccc2c(c1)N(Cc1ccccc1)C(=O)c1ccccc1S2(=O)=O)N1CCCC1,inactive
4,Cc1nc(-c2ccc(F)cc2)c(CC(=O)N(C)CC(=O)Nc2c(C)cccc2C)s1,inactive
5,CC1=NN(C(=O)CCCc2ccccc2)C(O)(C(F)(F)F)C1 (stereo not drawn),inactive
6,COc1cc(C(F)(F)F)nc2c(Br)c(C(C)(C)C)nn12,inactive
7,O=C(COC(=O)CCCNC(=O)c1ccc(Cl)cc1)Nc1cc(Cl)ccc1Cl,16.9 µM (active)
8,Cc1ccc(CNC(=O)COc2ccc3c(c2)CCC3)cc1,inactive
9,COc1cc(C(=O)OCC(=O)NC23CC4CC(CC(C4)C2)C3)cc(OC)c1OC,inactive
10,O=C(NNC(=O)c1cccnc1)Nc1ccccc1,inactive
11,CS(=O)(=O)N1CCc2nc(-c3ccccc3)sc2C1,9.53 µM (active)
12,Cc1cc(-c2nc(C)c(-c3nnc(SCC(=O)Nc4ccccc4)n3C)s2)no1,inactive
13,Cc1ccc(-n2ncc3c(=O)n(Cc4cccc(C(F)(F)F)c4)cnc32)cc1C,inactive
14,CCc1ccc(CNC(=O)c2cc3cc4ccc(OC)cc4nc3o2)cc1,inactive
15,CN(C)c1nc(N)nc(Cn2nnc(-c3ccc(C(F)(F)F)cc3)n2)n1,inactive
16,Cc1cc(/C=N/NC(=O)CC2(C)OCCO2)c(C)n1-c1ccc(Cl)c(Cl)c1,inactive
17,COc1ccc(NC(=O)CN2CCCN(Cc3ccccc3)S2(=O)=O)cc1,inactive

row,Compound,Potency
1,CCC(=O)Nc1ccc(C)cc1-c1nc2ccccc2n(Cc2ccccc2)c1=O,inactive
2,Cc1ccc(CNC(=O)CCc2c(C)nc3nc(CNC(=O)OC(C)(C)C)nn3c2C)cc1,inactive
3,O=C(CCS(=O)(=O)c1ccccc1Cl)Nc1ccc(S(=O)(=O)Nc2ncccn2)cc1,inactive
4,CCN(CC)CCCNC(=O)c1cn(C)c2ccc(S(=O)(=O)N(C)C3CCCCC3)cc2c1=O,inactive
5,O=C(OCC(=O)N1CCCC1)c1ccc(Cl)nc1,inactive
6,CCOC(=O)CC1(NC(=O)c2cc(COc3cncc(Cl)c3)on2)CCCCC1,inactive
7,O=C(CN1CCCCCC1)NCCN1C(=O)S/C(=C\c2ccccc2Cl)C1=O,inactive
8,COc1ccc(NC(=O)c2sccc2SCC#N)cc1,13.5 µM (active)
9,Cc1c(Cl)cccc1NC(=O)C1CCCN(c2ncnc3onc(C)c23)C1 (stereo not drawn),inactive
10,COc1ccccc1N1CCN(c2ncnc3onc(-c4ccc(F)cc4)c23)CC1,inactive
11,O=C(Nc1nnc(-c2ccccc2)o1)c1cc(-c2cccs2)nc2ccccc12,19 µM (active)
12,Cc1csc2nc(COc3ccc(NC(=O)COc4ccccc4)cc3)cc(=O)n12,inactive
13,COc1ccc(CNC(=O)C(C)n2nc(C)c3c(C)n(-c4ccccc4)nc3c2=O)c(OC)c1 (stereo not drawn),inactive
14,Cc1cc(NC(=O)CSc2nnc(Nc3ccccc3F)s2)no1,inactive
15,Cc1nn(C)cc1/C=C1\CCC/C(=C\c2cn(C)nc2C)C1=O,26.9 µM (active)
16,CCOC(=O)c1ccc(NC2Nc3cc(C)nn3S2)cc1 (stereo not drawn),inactive
